Experimental data from PubChem BioAssay (EPA / NIEHS).
Active and inactive are the calls of the source. Rule for the calls: active = hit-call score of the fitted dose curve at least 0.9, where 1 is the maximum; inactive = score below 0.9.

Assay: CCTE_Padilla_ZF_Score.Any: CCTE's 144 Hour Post-fertilization zebrafish Assay Score for Any Mortality or Malformation, Padilla Lab (AID 2284416)
In short: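 Wild-type zebrafish embryos with chorions, one per well in 10% Hanks' from 6–8 hpf, dosed in sealed plates at 26 C, 14:10 h light:dark; rinsed at 5 dpf; blinded scoring at 6 dpf for death or malformation, versus DMSO.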

| Structure (SMILES) | outcome | AC50 |
| --- | --- | --- |
| NC(O)(C(F)(F)F)C(F)(F)F | inactive | – |
| O=C(Cl)C(F)(F)C(F)(F)C(F)(F)C(F)(F)C(F)(F)C(F)(F)C(F)(F)F | – | 86.8 µM (active) |
| OCC(F)(F)C(F)(F)C(F)(F)CO | inactive | – |
| O=C(O)CCC(F)(F)C(F)(F)C(F)(F)F | – | 77.1 µM (active) |
| CO[Si](C)(CCC(F)(F)C(F)(F)C(F)(F)C(F)(F)C(F)(F)C(F)(F)F)OC | inactive | – |
